From PubChem BioAssay
Values joined by “and” are separate entries in the source; they are usually repeats but may differ in a detail not shown here. Equal entries are not always repeated. Active and inactive are the calls of the source.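 How the source made its calls, unless noted: active means mean z-score across replicates of 1.96 or higher in either the MELAS or the Rieske mutant cell line; inactive means the rest.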

Columns and labels:
[1] = phospholipid biosynthesis inhibitors in animal cells, primary screen, cell-based, LOPAC library, screen 4 (AID 1347384; call rule not given here); settings: phospholipid biosynthesis inhibition screen, at 10 µM
[2] = survival rescue of mitochondrial mutant cells in low glucose, primary screen, MELAS cybrids, Rieske KO mouse fibroblasts, CellTiter-Glo (AID 1508586);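 further: z relative to plate mean and SD of compound and empty wells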
[3] = viability rescue of complex I mutant cybrids, primary screen, cell-based, galactose medium, ATP luminescence (AID 1645843;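 active means z-score of at least 1.8 in each of two replicates, scored against plate mean and spread of sample wells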;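 further: positive z means more ATP and so rescue of galactose-driven cybrid death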); settings: complex I mutant cybrid cells, 72 h, stronger effect = higher value
[4] = molecular target: NAD(+) hydrolase SARM1 (Homo sapiens) (UniProt Q6SZW1); test: SARM1 TIR NADase inhibitors, cell lysate, NAD-Glo luminescence (AID 1508614;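 active means compound whose remaining NAD level is above about 45 nM, limit read from the data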); settings: SAM-TIR HEK293T lysate NADase, at 1 µM, stronger effect = higher value
[5] = molecular target: Mitogen-activated protein kinase 7 (Homo sapiens) (UniProt Q13164); test: ERK5 transactivation activators in reporter cells, primary screen, cell-based, HTS (AID 1508626;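 active means luciferase signal above three times the same-plate solvent-only control wells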;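 further: luciferase driven by Gal4-ERK5 fusion binding five Gal4 sites before minimal TATA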); settings: HeLa Gal4-ERK5 transactivation, 18 h, at 5 µM, stronger effect = higher value
[6] = MELAS cybrid survival, CellTiter-Glo 48 h, stronger effect = higher value
[7] = Rieske KO mouse fibroblast survival, CellTiter-Glo 72 h

Chain of NAD(+) hydrolase SARM1 (Homo sapiens) (Q6SZW1 whole entry, looked up, the tested form may be a part): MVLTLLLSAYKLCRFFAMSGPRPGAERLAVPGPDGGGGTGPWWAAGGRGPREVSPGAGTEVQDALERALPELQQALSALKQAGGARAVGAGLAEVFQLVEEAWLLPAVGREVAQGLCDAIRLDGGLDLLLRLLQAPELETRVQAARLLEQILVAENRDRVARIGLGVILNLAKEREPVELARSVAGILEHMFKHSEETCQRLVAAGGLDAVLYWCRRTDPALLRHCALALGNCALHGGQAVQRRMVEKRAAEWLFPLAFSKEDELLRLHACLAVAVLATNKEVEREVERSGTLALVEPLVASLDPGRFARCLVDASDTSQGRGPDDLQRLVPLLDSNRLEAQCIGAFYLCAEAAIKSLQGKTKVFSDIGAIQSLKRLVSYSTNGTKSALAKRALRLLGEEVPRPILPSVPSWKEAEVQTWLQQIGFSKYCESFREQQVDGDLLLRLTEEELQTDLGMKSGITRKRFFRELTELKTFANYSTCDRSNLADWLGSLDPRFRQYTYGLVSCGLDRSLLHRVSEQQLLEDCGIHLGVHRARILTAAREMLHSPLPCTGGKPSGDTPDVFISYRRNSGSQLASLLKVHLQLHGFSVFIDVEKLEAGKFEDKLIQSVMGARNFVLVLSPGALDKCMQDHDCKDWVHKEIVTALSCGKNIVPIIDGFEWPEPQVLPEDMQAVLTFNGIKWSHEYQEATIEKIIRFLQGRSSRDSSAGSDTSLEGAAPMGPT
Chain of Mitogen-activated protein kinase 7 (Homo sapiens) (Q13164 whole entry, looked up, the tested form may be a part): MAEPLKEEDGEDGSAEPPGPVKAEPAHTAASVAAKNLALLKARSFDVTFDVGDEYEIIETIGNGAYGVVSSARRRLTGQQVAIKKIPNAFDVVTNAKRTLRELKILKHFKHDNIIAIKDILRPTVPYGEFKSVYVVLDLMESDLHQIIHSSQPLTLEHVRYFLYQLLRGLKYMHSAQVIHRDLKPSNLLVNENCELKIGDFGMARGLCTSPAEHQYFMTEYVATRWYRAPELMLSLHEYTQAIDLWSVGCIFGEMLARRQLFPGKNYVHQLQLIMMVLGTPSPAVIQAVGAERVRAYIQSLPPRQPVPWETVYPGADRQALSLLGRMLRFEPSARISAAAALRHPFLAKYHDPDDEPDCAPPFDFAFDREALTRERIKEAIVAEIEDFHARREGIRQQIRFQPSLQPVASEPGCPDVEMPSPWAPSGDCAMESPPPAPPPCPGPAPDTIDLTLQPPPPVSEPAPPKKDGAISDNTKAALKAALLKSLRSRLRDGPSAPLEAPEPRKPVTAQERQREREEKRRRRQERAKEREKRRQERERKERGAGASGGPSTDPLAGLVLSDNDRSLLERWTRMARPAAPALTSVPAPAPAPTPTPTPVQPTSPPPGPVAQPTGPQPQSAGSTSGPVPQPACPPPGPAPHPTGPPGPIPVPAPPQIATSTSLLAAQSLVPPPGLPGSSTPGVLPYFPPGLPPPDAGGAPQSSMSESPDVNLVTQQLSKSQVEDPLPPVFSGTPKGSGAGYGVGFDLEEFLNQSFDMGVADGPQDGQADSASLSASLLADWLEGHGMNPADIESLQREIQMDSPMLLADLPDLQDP

Compound | outcome [1] | z-score [2, 6] | z-score [2, 7] | z-score [3] | remaining NAD [4] | luciferase signal [5]
NS(=O)(=O)Cc1noc2ccccc12 | inactive | 0.598 (inactive) and -0.977 (inactive) and -0.661 (inactive) | -0.432 and -0.0491 and -0.914 | 1.1 (inactive) and -0.005 (inactive) and 0.465 (inactive) | – | –
COC(=O)C1=C(C)NC(C)=C(C(=O)O[C@@H]2CCCN(Cc3ccccc3)C2)[C@@H]1c1cccc([N+](=O)[O-])c1 | – | 0.772 (inactive) | 0.352 | – | – | –
CCN(CC)CCOCCOC(=O)C1(c2ccccc2)CCCC1 | inactive | 0.546 (inactive) | 0.186 | -0.64 (inactive) and -0.655 (inactive) | 10 nM (inactive) | 36 AU (inactive)
NC(N)=NC(=O)Cc1c(Cl)cccc1Cl | inactive | -0.203 (inactive) and -0.668 (inactive) | 0.336 and -1.29 | -0.06 (inactive) and -0.17 (inactive) and -0.035 (inactive) | 10 nM (inactive) | –
CN(C)C(=O)Oc1cccc([N+](C)(C)C)c1 | inactive | 0.498 (inactive) and -0.72 (inactive) | 0.395 and -0.634 | 0.53 (inactive) and 0.21 (inactive) | 10 nM (inactive) | 48 AU (inactive)
OCc1cc(C(O)CNCCCCCCOCCCCc2ccccc2)ccc1O (stereo unspecified) | inactive | 0.496 (inactive) and 0.0699 (inactive) | -0.33 and 0.063 | – | – | –
CC(=O)O[C@]1(C(C)=O)CC[C@H]2[C@@H]3C=C(Cl)C4=CC(=O)CC[C@]4(C)[C@H]3CC[C@@]21C | – | -0.83 (inactive) | 0.517 | – | 10 nM (inactive) | 76 AU (inactive)
CNC1(C)C2CCC(C2)C1(C)C (stereo unspecified) | inactive | -0.287 (inactive) and -0.243 (inactive) | 0.191 and -0.476 | 0.26 (inactive) and 0.15 (inactive) | – | 108 AU (inactive)
NC(N)=N/N=C/c1c(Cl)cccc1Cl | inactive | -0.136 (inactive) and 1.02 (inactive) | 0.531 and 1.03 | -0.795 (inactive) and 0.845 (inactive) and -1.38 (inactive) | 10 nM (inactive) | 52 AU (inactive)
COc1ccc(CN(CCN(C)C)c2ccccn2)cc1 | inactive | 0.327 (inactive) and -0.721 (inactive) | 0.0359 and 0.287 | -0.145 (inactive) and 0.84 (inactive) and 0.65 (inactive) | 18 nM (inactive) | 88 AU (inactive)
CN1CCN(C2=Nc3ccccc3Oc3ccc(Cl)cc32)CC1 | inactive | -0.155 (inactive) and 0.0915 (inactive) | -0.224 and 0.0483 | -0.48 (inactive) and -0.015 (inactive) | 10 nM (inactive) | 132 AU (inactive)
CCN(CC)CCNC(=O)c1cc(Cl)c(N)cc1OC | inactive | -1.13 (inactive) and 0.206 (inactive) and 0.37 (inactive) | -0.268 and 0.0241 and 0.87 | -0.285 (inactive) and 0.055 (inactive) and 0.595 (inactive) | 10 nM (inactive) | 100 AU (inactive)
CCCCNc1ccc(C(=O)OCCN(C)C)cc1 | inactive | -0.338 (inactive) and -0.454 (inactive) | -0.0172 and -0.0428 | -0.23 (inactive) | 10 nM (inactive) | 76 AU (inactive)
O=C(CCNNC(=O)c1ccncc1)NCc1ccccc1 | inactive | -0.952 (inactive) and 0.716 (inactive) | -0.171 and 0.697 | 0.035 (inactive) and 0.205 (inactive) and 0.305 (inactive) | 10 nM (inactive) | 76 AU (inactive)
O=C1NCC2(CCN(CCc3ccccc3)CC2)O1 | inactive | -0.249 (inactive) and 0.534 (inactive) | -0.174 and -0.0853 | 0.155 (inactive) | 10 nM (inactive) | 52 AU (inactive)
CC(N)C(=O)OC(C)(C)Cc1ccc(Cl)cc1 (stereo unspecified) | inactive | – | – | – | 10 nM (inactive) | 92 AU (inactive)
CN1CCN(CC(=O)N2c3ccccc3C(=O)Nc3cccnc32)CC1 | inactive | 0.149 (inactive) and -0.644 (inactive) | -0.103 and -0.194 | 1.01 (inactive) and 0.81 (inactive) | 10 nM (inactive) | 188 AU (inactive)
C#CCN(C)Cc1ccccc1 | inactive | -0.298 (inactive) and 0.205 (inactive) | -0.334 and 0.464 | 0.465 (inactive) and 0.37 (inactive) | 10 nM (inactive) | 60 AU (inactive)
CCCCC1C(=O)N(c2ccccc2)N(c2ccccc2)C1=O | inactive | 0.0284 (inactive) and -1.01 (inactive) and 0.0538 (inactive) | 0.0743 and -0.296 and -0.0136 | 0.865 (inactive) and 0.7 (inactive) | 10 nM (inactive) | 156 AU (active)
C[N+](C)(C)CCOC(N)=O | inactive | -0.544 (inactive) and -0.486 (inactive) | -1.06 and 1.01 | 0.575 (inactive) and 0.535 (inactive) | 12 nM (inactive) | 72 AU (inactive)
Clc1ccccc1C(c1ccccc1)(c1ccccc1)n1ccnc1 | inactive | -0.333 (inactive) and -0.755 (inactive) | 0.273 and 0.133 | -1.52 (inactive) and -1.44 (inactive) | 10 nM (inactive) | 72 AU (inactive)
O=C1c2cccc3c2[C@H](CCC3)CN1[C@@H]1CN2CCC1CC2 | – | 0.942 (inactive) | 0.737 | – | – | –
c1ccc(CN(CC2=NCCN2)c2ccccc2)cc1 | – | 0.519 (inactive) and -0.255 (inactive) and -0.229 (inactive) | -0.208 and -0.144 and -0.113 | -0.39 (inactive) and 0.065 (inactive) | 10 nM (inactive) | 112 AU (inactive)
Nc1c(Br)cc(Br)cc1CNC1CCC(O)CC1 (stereo unspecified) | – | -0.0247 (inactive) and 0.738 (inactive) and 0.116 (inactive) | -0.062 and -0.225 and -0.64 | -0.32 (inactive) and 0.295 (inactive) | 10 nM (inactive) | 84 AU (inactive)
CSc1ccc2c(c1)C(N1CCN(C)CC1)Cc1ccccc1S2 (stereo unspecified) | inactive | -0.294 (inactive) and -0.887 (inactive) | 0.279 and -1.2 | -1.29 (inactive) and -1.22 (inactive) and -2.1 (inactive) | 10 nM (inactive) | –
Brc1c(NC2=NCCN2)ccc2nccnc12 | inactive | -0.224 (inactive) and -0.413 (inactive) | -0.21 and -1.29 | 0.235 (inactive) and -0.385 (inactive) and -0.11 (inactive) | – | –
Cc1scc2c1N(C(=O)CN1CCN(C)CC1)c1ccccc1NC2=O | inactive | 0.644 (inactive) and 0.966 (inactive) | 0.467 and 0.592 | 0.33 (inactive) and 0.02 (inactive) and 0.68 (inactive) | 10 nM (inactive) | –
